In the library only some 2% were active in any assay of this set; here they are far more common.
Rango complex inh: prevents formation of the Rango-importin beta complex; 340,000 compounds, 0.031% hits; Potency, µM (doses to about 92.2 µM), without a hit: top-dose inhibition of complex formation; AID 540263; Q14974; Rango CFP/YFP FRET sensor + importin beta, 45 min; calls by dose curve;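 further: 0% = DMSO wells and 100% = buffer wells lacking importin beta; nearly all actives have a fitted effect of over 15% in size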
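Inhibition scored from the CFP 486 nm/YFP 530 nm FRET ratio 45 min after adding 0.125 microM importin beta to 50 nM Rango biosensor preincubated 5 min with compound (room temperature, PBS with DTT, Tween-20, BSA). No-importin wells as positive control.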
S-ASM inh: inhibitors of human secretory acid sphingomyelinase; P17405; placental ASM, HMU-PC fluorogenic substrate, 60 min; Potency, µM (series often up to 57.5 µM), for the others: at the highest dose activity change, negative = inhibition, hits mostly inhibitors; 340,000 compounds, 0.006% hits; AID 504937
Target sequence (P17405 47-631 limits assumed): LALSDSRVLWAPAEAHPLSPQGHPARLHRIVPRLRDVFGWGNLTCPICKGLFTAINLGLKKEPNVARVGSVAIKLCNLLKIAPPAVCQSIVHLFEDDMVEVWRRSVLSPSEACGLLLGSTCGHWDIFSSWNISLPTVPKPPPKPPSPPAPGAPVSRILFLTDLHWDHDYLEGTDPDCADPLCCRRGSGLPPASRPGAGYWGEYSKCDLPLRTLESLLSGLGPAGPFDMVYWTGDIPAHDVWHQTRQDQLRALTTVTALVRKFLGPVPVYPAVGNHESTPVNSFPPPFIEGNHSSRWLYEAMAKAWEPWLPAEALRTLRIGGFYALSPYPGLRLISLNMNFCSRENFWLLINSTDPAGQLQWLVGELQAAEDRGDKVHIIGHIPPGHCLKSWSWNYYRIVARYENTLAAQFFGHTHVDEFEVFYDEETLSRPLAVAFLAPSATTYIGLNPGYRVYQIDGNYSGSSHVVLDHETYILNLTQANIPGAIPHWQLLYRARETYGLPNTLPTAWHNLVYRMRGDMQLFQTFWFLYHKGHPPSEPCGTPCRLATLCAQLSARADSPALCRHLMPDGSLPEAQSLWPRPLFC
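qHTS format. ASM enzyme prepared from human placenta hydrolyses the fluorogenic substrate HMU-PC0 (9 uM final) over 60 min at 37 °C after a 10 min compound preincubation.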
TDP-43 yeast inh: inhibitors of TDP-43 toxicity in yeast; Potency, µM (doses to about 46.1 µM), for inactives: top-dose growth rescue (activation), most hits filed as activators; TDP-43 expressing yeast growth rescue, BacTiter-Glo, 24 h; AID 652104; 410,000 compounds, 1.8% hits; further: % of control where 0% means no effect; nearly all actives have a fitted effect of over 50% in size
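Galactose-induced TDP-43 yeast, OD600=0.02, compound pinned; 24 hr, 30 deg C; BacTiter-Glo luminescence for growth. Inhibitors of TDP-43 toxicity read as activators.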
aSyn yeast inh: rescues yeast growth from alpha-synuclein toxicity; Yeast expressing alpha-synuclein, growth rescue, BacTiter-Glo, 24 h; Potency, µM (doses to about 46.1 µM), for inactives: top-dose growth rescue (activation), most hits filed as activators; 370,000 compounds, 0.14% hits; further: % of control where 0% means no effect; nearly all actives have a fitted effect of over 65% in size
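Galactose-induced alpha-syn yeast (OD600=0.02, raffinose-pregrown) + pinned cpd, 24 hr, 30 deg C; growth by BacTiter-Glo luminescence. Growth restoration scores as activation.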
Rango dissoc inh: inhibition of RanGTP-driven Rango-importin beta dissociation; O95149+P62826; Biochemical FRET Rango-importin beta, RanGTP-induced dissociation; Potency, µM (doses to about 46.1 µM), without a hit: at the top dose activity change, negative = inhibition; 340,000 compounds, 0.071% hits; AID 540253; calls by dose curve; further: % of control where 0% means no effect; nearly all actives have a fitted effect of over 45% in size
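Quantitative HTS using a FRET biosensor: 0.1 uM Rango, 0.25 uM importin beta, 0.6 uM Ran, 2 mM GTP, 0.2 uM RCC1 final, PBS with DTT, Tween-20 and BSA. Post-read taken 45 min after Ran addition.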
Abeta yeast res: restores growth of yeast expressing A-beta42 peptide. 410,000 compounds, 0.063% hits. AID 1347071. yeast expressing A-beta42, growth rescue, OD600, 48 h; response scale: 0% DMSO, 100% iron-clioquinol control. Potency, µM (series often up to 46.1 µM), actives largely listed as activators; further: nearly all actives have a fitted effect of over 55% in size
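Yeast growth medium received pinned compounds, then yeast cells expressing toxic A-beta were added; plates incubated at 30 C for 48 hr. Growth read as absorbance at 600 nm, normalized to DMSO and equimolar FeCl3 plus clioquinol controls.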
Starred values were filed as active, the others as inactive; i = inactive; ? = inconclusive; . = no result shown; [ ] = dose if it differs, or a comment. Unless noted, the call rests on the fitted dose curve; in most records, active means well fitted curve in the direction sought with a large enough effect; inconclusive means small, poorly fitted or top-dose-only effect, or another doubt; inactive means no such curve, though single readings can be large; an effect the other way counts as inactive or inconclusive. Potency means the concentration at half of the fitted maximal effect.

SMILES	Rango complex inh	S-ASM inh	TDP-43 yeast inh	aSyn yeast inh	Rango dissoc inh	Abeta yeast res
COc1ccccc1C(=O)OCc1cc(=O)n2c(C)csc2n1	.	.	35µM*	.	.	i
COC(=O)c1ccccc1NC(=O)CCC(=O)N1CC(C)Oc2ccc(C)cc21 (stereo not given)	-1%	-1%	18µM*	3%	-7%	i
N/C(CC1CC1(Cl)Cl)=N\OC(=O)c1ccccc1 (stereo not given)	-1%	4%	18µM*	-35%	-4%	i
CC(=O)c1sc2nc(-c3cccs3)ccc2c1N	?	0%	10µM*	8%	?	i
Cc1ccc(NC(=O)COC(=O)c2ccccc2F)cc1S(=O)(=O)N1CCCCC1	-1%	-8%	15%	0%	-5%	?
Nc1ccccc1Sc1ccccc1[N+](=O)[O-]	-3%	1%	18µM*	17%	-2%	i
COc1ccc(S(=O)(=O)c2cn(C)c3ccc(C)cc3c2=O)cc1	.	.	26%	.	.	i
COc1ccc(NC(=O)CSc2nc(-c3cccs3)cc(C(F)(F)F)n2)cc1OC	.	.	23%[9.22 µM]	.	.	i
COc1ccc(CCNc2nc(-c3ccc(C)cc3)cc(C(F)F)n2)cc1OC	.	.	0%	.	.	i
CCN(CC)CCSc1nnc2c3cc(F)ccc3n(CC)c2n1	.	.	-27%	.	.	i
O=C(Nc1nc(-c2ccccn2)cs1)C1CCCC1	?	2%	20µM*	17%	30%	?
NC(=S)c1ccc[n+]([C@@H]2O[C@@H](COP(=O)([O-])OP(=O)(O)OC[C@H]3O[C@@H](n4cnc5c(N)ncnc54)[C@H](OP(=O)(O)O)[C@@H]3O)C(O)C2O)c1 (stereo not given in full)	.	.	.	-11%	.	.
CCc1nn2c(=O)cc(COC(=O)c3cccc(NC(=O)c4cccs4)c3)nc2s1	.	.	19%	.	.	i
CO/N=C/c1ccc(Sc2ccccc2)c([N+](=O)[O-])c1	-3%	-1%	2%	-8%	-2%	i
COc1ccc(-c2ccc(C(=O)NCc3ccc(N(C)C)cc3)c3occc23)c(C)c1	.	.	18µM*	-1%	.	i
Cc1ccc(N=C2NC(=O)CC(C(=O)Nc3cc(C(F)(F)F)ccc3Cl)S2)cc1 (stereo not given)	.	.	17%	.	.	i
CCOc1ccc(CNC(=O)c2c(C)nn(-c3ccc(F)cc3)c2-n2cccc2)cc1	.	.	14µM*	-4%	.	i
OC(c1ccccc1)c1nc(-c2ccc3c(c2)OCO3)cs1 (stereo not given)	.	.	20µM*	11µM*	.	i
O=C(CSc1nc2c([nH]c3ccccc32)c(=O)n1-c1cccc(Cl)c1)N1CCc2ccccc21	.	.	15%	23%	.	i
COC(=O)C1=C2c3[nH]c4ccccc4c3CCN2C(=O)CC1	1%	-2%	10µM*	10%	-4%	i
O=C1NC(=O)/C(=C/c2ccc3c(c2)OC(F)(F)O3)S1	.	.	.	-39%	.	.
O=S(=O)(NCc1ccc(F)cc1)c1ccc(Br)cc1Br	2%	-2%	22µM*	20µM*	2%	i
Cn1c(-c2ccccc2)c(C(=O)CCl)c2ccccc21	5%	2%	18µM*	-2%	-3%	i
COc1ccc(C(=O)Nc2ccc(N3CCOCC3)c(C(F)(F)F)c2)cc1OC	.	.	20µM*	3%	.	i
O=C(OCC(=O)N1CCCC1=O)c1nc(Cl)c(Cl)c(Cl)c1Cl	6%	0%	25µM*	4%	0%	i
SMILES	Rango complex inh	S-ASM inh	TDP-43 yeast inh	aSyn yeast inh	Rango dissoc inh	Abeta yeast res
CCN1C(=O)[C@H]2[C@@H](c3ccc(-c4ccc(Cl)c(Cl)c4)cc3)N[C@@](C)(C(=O)OC)[C@H]2C1=O	2%	?	20µM*	-9%	22%	i
Cc1ccc(NC(=O)c2cccs2)cc1NC(=O)c1ccccc1Cl	0%	-1%	10%	0%	-2%	i
CCOc1ccc2ncc(C(=O)c3ccc(OC)cc3)c(N3CCN(CC)CC3)c2c1	0%	-5%	13%	0%	-15%	i
Cc1onc(-c2ccccc2Cl)c1C(=O)Nc1ccc(Br)cc1	0%	-8%	11µM*	2%	-1%	i
Fc1ccccc1Nc1ncnc2c1nnn2Cc1ccccc1	0%	-2%	11µM*	0%	1%	?
CCOc1ccc(-n2c(=O)c3c(C)c(C)sc3n(CC(=O)C(C)(C)C)c2=O)cc1	.	.	6%	.	.	i
Cc1nn2c(-c3ccc(F)cc3)ccnc2c1Br	-1%	-2%	15%	14%	9%	i
COc1cc(/C=C/C(=O)c2ccc(O)cc2)ccc1OCC#N	4%	-6%	-9%	1%	10%	i
CSc1ncc(Cl)c(C(=O)Nc2cccc(C)c2)n1	-1%	-9%	?	1%	-3%	i
COc1ccc(CN2C(=O)C(CC(=O)NC3CCCC3)CC(C(=O)N(C)C)=C2C)cc1 (stereo not given)	.	.	0%	-1%	.	i
CCCn1c2ccccc2c2cnn(CC(=O)NCCOC)c(=O)c21	-1%	16%	-2%	3.5µM*	6%	i
C[n+]1c(/C=C/c2ccnc3ccccc23)cc(/C=C/c2ccnc3ccccc23)c2ccccc21	.	.	.	-38%	.	.
Cc1ccc(CNC(=O)c2ccc3c(c2)N(Cc2ccccc2F)C(=O)c2ccccc2S3(=O)=O)cc1	.	.	16%	.	.	i
CCn1c(SCC(=O)N2CCCC2)nc2c(c1=O)SC(C)C2 (stereo not given)	-2%	-2%	0%	1%	19%	i
COc1ccc(C(C)(O)c2nc(-c3cnc4ccccc4c3)cs2)cc1 (stereo not given)	.	.	35µM*	?	.	i
CCSc1nnc(NC(=O)c2ccccc2)s1	0%	-2%	19%	1%	17%	i
CCc1ccc(CNC(=O)CCc2c(C)nn(-c3ccc(N4CCCC4)nn3)c2C)cc1	.	.	-3%	.	.	i
Cc1ccc(/C=C/C(=O)c2ccccc2O)cc1	-1%	-1%	7%	0%	1%	i
COCC(=O)n1nc(NCc2ccc(OC)cc2)nc1NCc1ccc(OC)cc1	-1%	-1%	18µM*	8%	20%	i
COc1ccc(-c2nc(C)c(CCNC(=O)c3ccco3)s2)cc1	.	.	16µM*	-10%	.	i
O=Cc1ccc(/C=C2\C=Cc3ccccc32)cc1	.	.	.	-1%	.	.
Cc1ccc(C)c2nc3sc(C(=O)N4CCCc5ccccc54)c(N)c3cc12	6%	-11%	-5%	1%	-15%	i
CCC(CC)C(=O)Nc1cc(-c2cccc(C)c2)nn1-c1ccccc1	.	.	13µM*	.	.	i
COc1cccc(C(=O)NNC(=O)c2ccc3ccccc3c2)c1	-2%	1%	-15%	-12%	-1%	i
CC(=O)c1ccc(-c2cnc3c(NC=O)cc(-c4ccccc4Oc4ccccc4)cn23)cc1	.	.	?	11%	.	i
Cc1ccc(Cc2c(-c3ccccc3)nc3ccc(Br)cn23)cc1	.	.	22µM*	18%	.	i
O=C(CNC(=O)c1cccc(F)c1)OCCOc1cccc(Cl)c1	0%	-2%	13µM*	8%	8%	i
